In PubChem BioAssay (NCATS):
Results filed as inconclusive are left out. The list shows a part of the results. Active and inactive are the calls of the source. Unless noted, calls follow the shape of the dose curve; as a rule, active = well fitted curve in the direction sought with a large enough effect; inconclusive = small, poorly fitted or top-dose-only effect, or another doubt; inactive = no such curve, though single readings can be large; an effect the other way counts as inactive or inconclusive.

How the values were obtained:
[1] = target: Rap guanine nucleotide exchange factor 3 (Homo sapiens) (UniProt O95398); assay: Confirmatory qHTS for antagonist of cAMP-regulated guanine nucleotide exchange factor 3 (EPAC1) (AID 1645880); conditions: EPAC1 Rap1B-BODIPY-GDP exchange, fluorescence; activity, negative = inhibition: at 115 µM (top of the series); also: nearly all actives have a fitted effect of over 55% in size; also: potency is read from the fitted curve at half-maximal effect;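 as to activity, negative = inhibition: plate controls were DMSO only for no effect and full effect of the ATA control for full effect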
Rap guanine nucleotide exchange factor 3 (Homo sapiens), sequence (O95398 whole entry, looked up): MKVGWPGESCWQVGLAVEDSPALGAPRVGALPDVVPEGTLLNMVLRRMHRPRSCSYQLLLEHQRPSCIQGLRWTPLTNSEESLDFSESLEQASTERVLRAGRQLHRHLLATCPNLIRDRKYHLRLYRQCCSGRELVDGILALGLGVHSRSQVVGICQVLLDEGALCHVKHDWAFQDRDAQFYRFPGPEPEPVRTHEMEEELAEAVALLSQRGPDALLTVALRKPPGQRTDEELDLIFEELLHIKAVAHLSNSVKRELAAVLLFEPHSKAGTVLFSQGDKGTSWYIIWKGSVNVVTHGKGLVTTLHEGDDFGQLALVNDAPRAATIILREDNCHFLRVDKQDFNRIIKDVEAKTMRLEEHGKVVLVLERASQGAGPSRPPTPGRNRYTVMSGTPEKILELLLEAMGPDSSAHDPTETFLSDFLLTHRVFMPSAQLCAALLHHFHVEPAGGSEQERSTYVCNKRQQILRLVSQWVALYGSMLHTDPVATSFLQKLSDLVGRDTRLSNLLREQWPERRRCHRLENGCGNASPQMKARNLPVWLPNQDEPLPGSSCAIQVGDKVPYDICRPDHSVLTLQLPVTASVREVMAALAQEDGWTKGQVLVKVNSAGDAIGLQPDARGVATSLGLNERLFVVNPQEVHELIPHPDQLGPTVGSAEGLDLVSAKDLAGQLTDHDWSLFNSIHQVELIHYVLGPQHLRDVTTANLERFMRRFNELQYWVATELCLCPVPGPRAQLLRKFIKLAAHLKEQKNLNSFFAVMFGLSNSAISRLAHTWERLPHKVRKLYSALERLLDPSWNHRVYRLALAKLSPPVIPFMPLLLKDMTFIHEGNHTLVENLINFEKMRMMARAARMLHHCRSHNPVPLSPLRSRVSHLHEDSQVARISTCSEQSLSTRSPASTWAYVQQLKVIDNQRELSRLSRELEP
Procedure, shortened: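 Nucleotide exchange uses 100 nM EPAC1, 250 nM RAP1B-BODIPY-GDP and 50 uM GDP, with compounds in a concentration-titration series. After 5 min at room temperature, fluorescence (480 nm ex/540 nm em) is read every 5 min for 30 min. Data are normalized to control ATA and DMSO.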

[2] = target: Rap guanine nucleotide exchange factor 3 (Homo sapiens) (UniProt O95398); assay: Confirmatory qHTS for agonist of cAMP-regulated guanine nucleotide exchange factor 3 (EPAC1) (AID 1645881);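 also: EPAC1 catalysed release of BODIPY-GDP from Rap1B seen as fluorescence loss; 100% = effect of cAMP agonist control; nearly all actives have a fitted effect of over 75% in size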
[3] = target: Rap guanine nucleotide exchange factor 4 (Homo sapiens) (UniProt Q8WZA2); assay: Confirmatory qHTS for agonist of cAMP-regulated guanine nucleotide exchange factor 4 (EPAC2) (AID 1645884);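 also: nucleotide exchange releases bodipy-GDP from Rap1 and this lowers its fluorescence; % is scaled to controls: 0 for no effect and ±100 for the full control effect; nearly all actives have a fitted effect of over 65% in size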
Rap guanine nucleotide exchange factor 4 (Homo sapiens), sequence (Q8WZA2 whole entry, looked up): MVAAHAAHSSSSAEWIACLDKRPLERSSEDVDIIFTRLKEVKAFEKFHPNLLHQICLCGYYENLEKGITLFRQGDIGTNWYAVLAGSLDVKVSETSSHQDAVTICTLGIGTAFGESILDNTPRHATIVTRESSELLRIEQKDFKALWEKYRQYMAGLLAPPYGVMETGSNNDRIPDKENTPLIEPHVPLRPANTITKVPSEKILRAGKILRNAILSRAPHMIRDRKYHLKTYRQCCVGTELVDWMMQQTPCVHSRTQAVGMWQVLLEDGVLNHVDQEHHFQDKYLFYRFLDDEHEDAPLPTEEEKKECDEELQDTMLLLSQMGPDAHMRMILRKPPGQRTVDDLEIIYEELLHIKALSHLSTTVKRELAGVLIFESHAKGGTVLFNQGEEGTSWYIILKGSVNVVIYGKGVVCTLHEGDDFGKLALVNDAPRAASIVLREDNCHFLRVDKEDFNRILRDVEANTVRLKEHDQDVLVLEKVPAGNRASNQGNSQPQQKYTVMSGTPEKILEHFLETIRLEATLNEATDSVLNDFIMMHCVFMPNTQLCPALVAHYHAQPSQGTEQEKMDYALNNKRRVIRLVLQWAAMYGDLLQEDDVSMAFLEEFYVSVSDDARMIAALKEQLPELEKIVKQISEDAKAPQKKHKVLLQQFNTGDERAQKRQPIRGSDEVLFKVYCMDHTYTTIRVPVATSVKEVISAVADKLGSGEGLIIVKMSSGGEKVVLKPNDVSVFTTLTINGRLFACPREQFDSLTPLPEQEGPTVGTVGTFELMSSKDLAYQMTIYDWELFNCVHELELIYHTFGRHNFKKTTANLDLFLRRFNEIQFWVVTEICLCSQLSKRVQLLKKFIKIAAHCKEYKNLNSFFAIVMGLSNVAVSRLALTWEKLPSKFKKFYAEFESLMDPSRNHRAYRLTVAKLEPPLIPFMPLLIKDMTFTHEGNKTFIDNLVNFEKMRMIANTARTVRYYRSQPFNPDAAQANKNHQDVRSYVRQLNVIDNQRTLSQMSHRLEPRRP

[4] = target: Rap guanine nucleotide exchange factor 4 (Homo sapiens) (UniProt Q8WZA2); assay: Confirmatory qHTS for antagonist of cAMP-regulated guanine nucleotide exchange factor 4 (EPAC2) (AID 1645885); also: nearly all actives have a fitted effect of over 25% in size
[5] = target: Rap guanine nucleotide exchange factor 3 (Homo sapiens) (UniProt O95398); assay: Counterscreen qHTS for antagonist of cAMP-regulated guanine nucleotide exchange factor 3 (EPAC1) (AID 1645888);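 also: fluorescence loss as bound BODIPY-GDP is released from Rap1B; % of control where 0% means no effect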
Procedure, shortened: (§1)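 Rap1B–BODIPY-GDP (250 nM) with 50 uM GDP; compounds pin-transferred to 9.74 nM–152 uM final (activator) or from 7.32 nM upwards (inhibitor). Fluorescence Ex/Em 480/540 nm read at 5 and 30 min, then after adding cAMP or buffer, at room temperature.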

[6] = target: Rap guanine nucleotide exchange factor 3 (Homo sapiens) (UniProt O95398); assay: Counterscreen qHTS for agonist of cAMP-regulated guanine nucleotide exchange factor 3 (EPAC1) (AID 1645889); also: % of control where 0% means no effect; nearly all actives have a fitted effect of over 40% in size
Procedure, shortened: as §1

[7] = AP1 Signaling Pathway (AID 357; active = well fitted curve in either direction with a large enough effect, not every such curve was filed as active;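 also: ME-180 reporter cells stimulated with EGF at its EC50 level; % is scaled to controls: 0 for no effect and ±100 for the full control effect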); conditions: ME-180 (cervical carcinoma) AP-1-bla reporter, EGF-induced, beta-lactamase ratio, 5 h; at 7.69 µM (top of the series) unless noted
Procedure, shortened: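 First, ME-180 AP-1-bla cells were cultured overnight at 37 °C in low-serum Opti-MEM. Next, titrated compounds with EC50 EGF were incubated 5 hours. Finally, CCF4 was added for 2.5 hours and the 460/530 nm ratio recorded.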

[8] = NFAT Signaling Pathway (AID 444; active = well fitted curve in either direction with a large enough effect, not every such curve was filed as active;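 also: carbachol stimulus at about its EC50 of 1 µM final; % is scaled to controls: 0 for no effect and ±100 for the full control effect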); conditions: Jurkat NFAT-bla M1, carbachol, beta-lactamase ratio, 5 h; at 7.69 µM (top of the series) unless noted
Procedure, shortened: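 Jurkat cells with NFAT-driven β-lactamase reporter and co-expressed M1 receptor, stimulated with carbachol (final 1 uM, ~EC50), compound titration, 5 h at 37 °C. CCF4 loaded 1 h at RT; 460/530 nm ratio gave %activity and AC50.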

[9] = Stat Signaling Pathway (AID 446; active = well fitted curve in either direction with a large enough effect, not every such curve was filed as active;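 also: ME-180 cervical cancer cells given 40 pM IL-6 alongside compound; SIE-controlled beta-lactamase reporter measured as 460/530 nm FRET emission ratio; % is scaled to controls: 0 for no effect and ±100 for the full control effect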)
Procedure, shortened: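 IL-6/STAT signaling read in ME-180 cells via an SIE beta-lactamase reporter. Stimulus was 40 pM IL-6 (its AC50) for 5 hrs, so both activation and inhibition register.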

[10] = target: Glucocorticoid receptor (Homo sapiens) (UniProt P04150); assay: GR-GFP Redistribution (AID 450;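 active = compounds whose dose series gives a full or clear partial fitted curve of increased nuclear translocation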; also: potency is read from the fitted curve at half-maximal effect); conditions: U2OS GR-GFP nuclear translocation, laser cytometry, 2 h
Glucocorticoid receptor (Homo sapiens), sequence (P04150 whole entry, looked up, the tested form may be a part): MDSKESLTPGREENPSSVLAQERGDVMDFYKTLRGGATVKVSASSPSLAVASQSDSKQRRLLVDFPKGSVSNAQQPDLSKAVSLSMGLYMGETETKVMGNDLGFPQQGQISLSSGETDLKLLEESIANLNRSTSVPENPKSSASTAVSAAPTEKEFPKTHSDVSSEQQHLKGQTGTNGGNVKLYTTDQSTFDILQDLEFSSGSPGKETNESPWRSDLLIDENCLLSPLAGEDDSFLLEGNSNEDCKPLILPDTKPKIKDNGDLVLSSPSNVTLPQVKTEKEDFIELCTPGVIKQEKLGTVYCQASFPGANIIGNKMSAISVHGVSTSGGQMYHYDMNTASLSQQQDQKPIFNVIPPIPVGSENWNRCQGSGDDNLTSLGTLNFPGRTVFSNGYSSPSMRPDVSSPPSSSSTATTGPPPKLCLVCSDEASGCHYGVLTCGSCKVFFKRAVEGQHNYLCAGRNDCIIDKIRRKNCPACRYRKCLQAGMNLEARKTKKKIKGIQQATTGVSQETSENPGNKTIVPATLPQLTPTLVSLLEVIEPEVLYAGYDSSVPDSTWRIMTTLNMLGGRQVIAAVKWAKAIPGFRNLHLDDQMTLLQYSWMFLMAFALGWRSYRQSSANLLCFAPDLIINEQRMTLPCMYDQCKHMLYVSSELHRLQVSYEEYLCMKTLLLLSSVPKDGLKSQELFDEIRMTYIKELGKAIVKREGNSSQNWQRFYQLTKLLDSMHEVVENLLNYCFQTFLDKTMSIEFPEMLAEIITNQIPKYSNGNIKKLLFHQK

[11] = qHTS Assay for Inhibitors of Fructose-1,6-bisphosphate Aldolase from Giardia Lamblia: Mammalian cellular toxicity (AID 2786);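 also: compound exposure lasted 48 h before reading; % is scaled to controls: 0 for no effect and ±100 for the full control effect; nearly all actives have a fitted effect of over 60% in size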
Procedure, shortened: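 CHO cells seeded at 250 cells/well with pin-tool-added compound, incubated 48 h at 37 °C, 5% CO2. Viability read as ATP content by ATPlite luminescence after 20 min.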

[12] = target: Fructose-bisphosphate aldolase (Giardia intestinalis (strain ATCC 50803 / WB clone C6)) (UniProt A8B2U2); assay: qHTS Assay for Inhibitors of Fructose-1,6-bisphosphate Aldolase from Giardia Lamblia: Primary screen confirmation (AID 2787);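 also: aldolase product measured through coupled diaphorase step turning resazurin into fluorescent resorufin; % is scaled to controls: 0 for no effect and ±100 for the full control effect; nearly all actives have a fitted effect of over 45% in size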
Procedure, shortened: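 Confirmation of primary hits by qHTS up to 57.5 uM final compound. Enzyme at 40 nM with 30 uM ZnCl2, 10 min RT pre-incubation, then substrate/coupling/resorufin-forming detection mix for 20 min before fluorescence read at 525/598 nm.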

[13] = target: Fructose-bisphosphate aldolase A (Oryctolagus cuniculus) (UniProt P00883); assay: qHTS Assay for Inhibitors of Fructose-1,6-bisphosphate Aldolase from Giardia Lamblia: Rabbit FBPA Selectivity (AID 2794); also: % is scaled to controls: 0 for no effect and ±100 for the full control effect; nearly all actives have a fitted effect of over 60% in size
Procedure, shortened: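 Selectivity was assessed on rabbit Class I enzyme by qHTS. Product formation was detected by AmpLite Red fluorescence (525/598 nm) after a 20 min RT reaction started with substrate, following 10 min compound preincubation at up to 57.5 uM final.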

[14] = qHTS Assay for Inhibitors of Fructose-1,6-bisphosphate Aldolase from Giardia Lamblia: Coupling assay counterscreen confirmation (AID 2795); also: % is scaled to controls: 0 for no effect and ±100 for the full control effect; nearly all actives have a fitted effect of over 55% in size
Procedure, shortened: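 Readings at 525 nm excitation and 598 nm emission follow a two-step room-temperature protocol: 10 min of compound (up to 57.5 uM final) with coupling enzyme reagent, then 20 min with substrate and AmpLite Red detection reagent.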

[15] = target: Lysosomal acid glucosylceramidase (Homo sapiens) (UniProt P04062); assay: Glucocerebrosidase-p2 (AID 348; in the data active = potency below about 10 µM; also: potency is read from the fitted curve at half-maximal effect); conditions: purified GBA, blue fluorogenic substrate, 40 min
Procedure, shortened: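 Compounds titrated from 0.6 nM upwards against 0.2 nM enzyme in pH 5.9 citric acid/KH2PO4, taurocholate, tween-20; blue fluorogenic substrate 80 uM, 40 min room temperature, stopped and read Ex 365/Em 440 for AC50.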

[16] = target: Cytochrome P450 1A2 (Homo sapiens) (UniProt P05177); assay: p450-cyp1a2 (AID 410; calls by dose curve; also: potency is read from the fitted curve at half-maximal effect)
Cytochrome P450 1A2 (Homo sapiens), sequence (P05177 whole entry, looked up): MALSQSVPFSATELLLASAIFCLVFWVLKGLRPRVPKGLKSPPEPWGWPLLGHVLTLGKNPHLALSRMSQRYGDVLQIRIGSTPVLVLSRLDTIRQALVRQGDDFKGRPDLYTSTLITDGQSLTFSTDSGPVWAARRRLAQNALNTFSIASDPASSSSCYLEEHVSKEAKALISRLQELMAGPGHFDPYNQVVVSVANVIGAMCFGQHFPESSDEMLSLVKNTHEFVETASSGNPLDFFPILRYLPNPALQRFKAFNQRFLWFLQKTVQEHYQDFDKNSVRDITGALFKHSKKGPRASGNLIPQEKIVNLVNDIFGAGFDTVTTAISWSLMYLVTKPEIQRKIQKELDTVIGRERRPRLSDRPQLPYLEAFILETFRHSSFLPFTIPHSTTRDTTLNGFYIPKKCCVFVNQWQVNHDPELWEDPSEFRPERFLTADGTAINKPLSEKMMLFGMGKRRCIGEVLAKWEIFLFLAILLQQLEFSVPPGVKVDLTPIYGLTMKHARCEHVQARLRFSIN
Procedure, shortened: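 20nM CYP1A2 with 100uM Luciferin-ME (at Km) in 100mM KPO4; compound preincubated 10 min, NADPH regeneration added, 60 min at room temperature. Luciferin quantified by luminescence after detection reagent; normalized to 57 uM furafylline.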

[17] = target: Glucocorticoid receptor (Homo sapiens) (UniProt P04150); assay: GR-EFC Redistribution (AID 451; calls by dose curve; also: potency is read from the fitted curve at half-maximal effect); conditions: CHO-K1 GR-EFC translocation, beta-gal luminescence, 2 h
Procedure, shortened: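 CHO-K1 cells expressing nuclear EA and GR-ED fragments of b-gal; compounds titrated up to 46 uM final, 2 h at 37 C. GR nuclear translocation read as complemented b-gal luminescence after 1 h RT detection.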

[18] = target: Mitogen-activated protein kinase 10 (Mus musculus) (UniProt Q61831); assay: JNK3 AlphaScreen Assay (AID 530; active = well fitted curve in either direction with a large enough effect, not every such curve was filed as active;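 also: kinase came from lysate of stimulated human HepG2 cells; signal reports phosphorylation of biotinylated GST-cJun 1-79 at Ser73 with 10 µM ATP; % is scaled to controls: 0 for no effect and ±100 for the full control effect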)
Procedure, shortened: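 Pre-activated (IL-1β/TNFα) JNK3 in HepG2 lysates phosphorylates biotin-GST-cJun(1-79), 10 uM ATP; anti-phospho-cJun(Ser73) AlphaScreen read at room temperature, pH 7.6 Tris buffer. Compounds pre-incubated 15 min as titrations.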

[19] = target: 3',5'-cyclic-AMP phosphodiesterase 4B (Homo sapiens) (UniProt Q07343); assay: qHTS Assay for Inhibitors of PDE-IV (AID 607; active = well fitted activation curve with a large enough effect in the main read-out, with a control signal flat, not every such curve was filed as active; also: % of control where 0% means no effect)
3',5'-cyclic-AMP phosphodiesterase 4B (Homo sapiens), sequence (Q07343 whole entry, looked up): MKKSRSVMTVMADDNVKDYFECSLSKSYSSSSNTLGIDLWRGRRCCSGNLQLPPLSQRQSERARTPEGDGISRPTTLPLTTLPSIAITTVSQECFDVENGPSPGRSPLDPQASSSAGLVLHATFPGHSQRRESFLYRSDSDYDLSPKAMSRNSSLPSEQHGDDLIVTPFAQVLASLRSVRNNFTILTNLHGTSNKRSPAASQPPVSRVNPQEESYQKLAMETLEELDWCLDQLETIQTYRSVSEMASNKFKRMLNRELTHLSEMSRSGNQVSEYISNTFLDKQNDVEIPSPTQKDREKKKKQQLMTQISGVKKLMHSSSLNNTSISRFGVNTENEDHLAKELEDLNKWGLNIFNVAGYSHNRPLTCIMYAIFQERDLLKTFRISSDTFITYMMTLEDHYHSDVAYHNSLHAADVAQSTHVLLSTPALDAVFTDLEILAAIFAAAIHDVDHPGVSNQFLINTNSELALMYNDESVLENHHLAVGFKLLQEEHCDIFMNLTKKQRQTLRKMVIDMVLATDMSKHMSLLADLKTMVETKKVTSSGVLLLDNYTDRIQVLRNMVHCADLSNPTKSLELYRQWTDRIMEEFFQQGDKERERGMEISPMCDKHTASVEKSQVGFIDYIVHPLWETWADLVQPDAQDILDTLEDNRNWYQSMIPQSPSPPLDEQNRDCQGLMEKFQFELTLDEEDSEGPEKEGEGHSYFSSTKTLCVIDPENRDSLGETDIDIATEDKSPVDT
Procedure, shortened: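 Live HEK293 cells with a modified cyclic nucleotide-gated (CNG) channel report intracellular cAMP via membrane-potential dye fluorescence (ex 535/em 590 nm). Endogenous PDE-IV was targeted. Compounds were tested at up to 22.9 uM final; RO 20-1724 100 uM served as control.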

[20] = target: Cytochrome P450 2C9 (Homo sapiens) (UniProt P11712); assay: qHTS Assay for Inhibitors and Substrates of Cytochrome P450 2C9 (AID 883); also: potency is read from the fitted curve at half-maximal effect; nearly all actives have a fitted effect of over 60% in size
Cytochrome P450 2C9 (Homo sapiens), sequence (P11712 whole entry, looked up): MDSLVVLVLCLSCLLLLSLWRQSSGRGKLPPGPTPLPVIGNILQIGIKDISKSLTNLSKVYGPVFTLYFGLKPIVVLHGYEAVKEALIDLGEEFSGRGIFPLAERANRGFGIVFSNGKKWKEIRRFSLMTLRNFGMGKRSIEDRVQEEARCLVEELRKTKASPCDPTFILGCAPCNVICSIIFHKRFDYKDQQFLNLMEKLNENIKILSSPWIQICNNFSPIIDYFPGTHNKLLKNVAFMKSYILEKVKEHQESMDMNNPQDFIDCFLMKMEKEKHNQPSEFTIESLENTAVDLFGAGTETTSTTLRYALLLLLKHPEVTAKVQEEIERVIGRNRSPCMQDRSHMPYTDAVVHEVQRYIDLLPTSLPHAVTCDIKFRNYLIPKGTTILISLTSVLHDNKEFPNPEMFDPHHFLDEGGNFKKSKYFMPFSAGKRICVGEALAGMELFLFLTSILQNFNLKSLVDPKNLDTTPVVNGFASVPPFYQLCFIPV
Procedure, shortened: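 Signal: luciferase luminescence reporting luciferin produced by CYP2C9. Conditions: 10nM enzyme, Luciferin-H 100uM at KM, 25mM KPO4, 37C, 60 min NADPH-driven reaction. Reference: 57uM sulphaphenazole as 100% inhibition.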

[21] = target: Cytochrome P450 3A4 (Homo sapiens) (UniProt P08684); assay: qHTS Assay for Activators of Cytochrome P450 3A4 (AID 885); also: nearly all actives have a fitted effect of over 65% in size
Cytochrome P450 3A4 (Homo sapiens), sequence (P08684 whole entry, looked up): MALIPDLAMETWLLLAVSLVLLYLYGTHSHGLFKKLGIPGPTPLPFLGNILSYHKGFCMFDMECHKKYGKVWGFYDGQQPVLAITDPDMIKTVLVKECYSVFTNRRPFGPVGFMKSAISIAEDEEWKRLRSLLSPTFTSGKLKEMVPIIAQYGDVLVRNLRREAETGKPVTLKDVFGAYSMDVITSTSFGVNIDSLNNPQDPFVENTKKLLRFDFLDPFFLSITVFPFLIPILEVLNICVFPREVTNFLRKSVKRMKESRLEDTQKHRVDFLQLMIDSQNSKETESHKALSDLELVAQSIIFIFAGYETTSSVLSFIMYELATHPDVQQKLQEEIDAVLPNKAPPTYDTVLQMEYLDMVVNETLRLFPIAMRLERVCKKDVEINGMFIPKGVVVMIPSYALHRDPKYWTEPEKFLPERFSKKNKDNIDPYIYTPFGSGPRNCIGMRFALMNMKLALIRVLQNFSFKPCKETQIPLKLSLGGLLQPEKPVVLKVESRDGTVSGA
Procedure, shortened: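 Quantitative HTS format: compounds preincubated with 20nM human CYP3A4 and Luciferin-PPXE substrate at KM, reaction started by NADPH regeneration, stopped after 60 min, luciferase luminescence read 20 min later.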

[22] = target: Cytochrome P450 2C19 (Homo sapiens) (UniProt P33261); assay: qHTS Assay for Inhibitors and Substrates of Cytochrome P450 2C19 (AID 899); also: potency is read from the fitted curve at half-maximal effect; nearly all actives have a fitted effect of over 60% in size
Procedure, shortened: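 Signal comes from luciferase acting on luciferin released by CYP2C19-mediated hydroxylation of Luciferin-H EGE, 10uM (KM). Assay mix: 5nM enzyme, 50mM KPO4; 60 min at 37C with NADPH regeneration. Data normalized against 57uM ketoconazole.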

Cc1ccc(C(=O)/C=C/c2cc(Br)cc(Br)c2O)o1
inactive: Potency [2] | Potency [3] | Potency [4] | Potency [5] | Potency [6]
active: Potency [1] 26.9 µM

Cc1ccc(SCc2nnc(N)s2)cc1
inactive: activity change, negative = inhibition [7] 14.2% [at 17.2 µM] | activity change, negative = inhibition [8] -2.66% [at 17.2 µM] | outcome [9] | Potency [10] > 20.6 µM | Potency [1] | Potency [2] | activation [3] 8.48% [at 17.1 µM, percent relative to cAMP agonist control] | Potency [4] | activity change, negative = inhibition [5] 3.94% [at 30.8 µM] | activation [6] 7.74% [at 30.8 µM]

CC(=O)NNC(=O)c1sc(=S)n2c1[nH]c(=O)c1sccc12
active: Potency [1] 37.9 µM
inactive: Potency [2] | Potency [3] | Potency [4] | Potency [5] | Potency [6]

CCOC(=O)C1CCCN(C(=O)C2(c3ccc(Cl)cc3)CCCC2)CC1 (stereo not drawn)
inactive: Potency [1] | Potency [2] | Potency [3] | Potency [4] | Potency [5] | Potency [6]

CCCc1nc2ccccc2c(=O)n1/N=C/c1ccc(O)c(O)c1
inactive: outcome [11] | outcome [12] | outcome [13] | outcome [14] | Potency [1] | Potency [2] | Potency [3] | Potency [4] | Potency [5] | Potency [6]

c1ccc(NN(Cc2cnccn2)c2ccccc2)cc1
active: Potency [16] 2 µM | Potency [20] 3.16 µM | Potency [22] 2 µM
inactive: Potency [15] > 11.4 µM | activity change, negative = inhibition [7] -14% | activity change, negative = inhibition [8] -17.6% | outcome [9] | Potency [10] > 46 µM | Potency [17] > 9.22 µM | activity change, negative = inhibition [18] 3.55% [at 11.4 µM] | Potency [19] | activity change, positive = activation [21] -52.2% [at 11.4 µM] | Potency [1] | Potency [2] | Potency [3] | Potency [4] | Potency [5] | Potency [6]

Cc1nc2c(C(=O)NCCc3ccc(Cl)cc3)c[nH]n2c(=O)c1Cc1ccccc1F
active: Potency [1] 84.9 µM
inactive: Potency [2] | Potency [3] | Potency [4] | Potency [5] | Potency [6]

COc1ccc(-c2cc(C(F)(F)F)nc(SCC(=O)N3CCCCC3C)n2)cc1OC (stereo not drawn)
inactive: Potency [1] | Potency [2] | Potency [3] | outcome [4] inactive [at 12.7 µM] | Potency [5] | Potency [6]
